# An excerpt weighted towards active compounds, which were near 2.4% of everything screened.
# D2 ag-1 = activates the human D2 dopamine receptor. P14416. DiscoveRx PathHunter D2 beta-arrestin, luminescence, 90 min; 100% = 57 uM dopamine signal. activation, % (test concentration not listed). actives 0.084% (n = 360,000); in the data active = activation above about 40%; inconclusive = between about 15% and that limit
# Target sequence (P14416 whole entry, looked up): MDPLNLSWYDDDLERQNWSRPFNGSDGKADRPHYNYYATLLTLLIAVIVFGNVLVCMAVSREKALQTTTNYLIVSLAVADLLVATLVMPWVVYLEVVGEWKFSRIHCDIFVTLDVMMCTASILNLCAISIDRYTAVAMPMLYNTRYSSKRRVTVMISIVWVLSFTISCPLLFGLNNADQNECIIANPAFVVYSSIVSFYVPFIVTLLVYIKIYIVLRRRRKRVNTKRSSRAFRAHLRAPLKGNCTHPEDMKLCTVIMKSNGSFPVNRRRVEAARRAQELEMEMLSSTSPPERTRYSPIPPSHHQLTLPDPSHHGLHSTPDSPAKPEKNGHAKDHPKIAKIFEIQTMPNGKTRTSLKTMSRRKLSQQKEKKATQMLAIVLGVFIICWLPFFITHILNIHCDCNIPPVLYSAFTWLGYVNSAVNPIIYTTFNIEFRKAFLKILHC
#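 Agonist mode: compounds alone added to overnight-plated D2 PathHunter cells for 90 min at 37 C, with 57 uM final dopamine (EC100) defining full response. Beta-arrestin recruitment detected by chemiluminescent reagent, read after 1 h at ambient temperature.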
# D2 PAM-1 = D2 dopamine receptor (human) potentiation. P14416. HEK293 T-REx D2, calcium flux, EC20 dopamine potentiation. potentiation, % at 10 µM. actives 0.34% (n = 340,000). AID 485347;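 active = potentiation over 3 SD above the plate norm, cut at about 30% in these data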; note: 0% is about no effect
#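 Using a no-wash calcium dye in inducible, force-coupled HEK293 Trex cells expressing D2, we tracked fluorescence each second for 180 s after compound, then for 180 s after EC20 dopamine to detect augmented signalling.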
# D2 antag = D2 dopamine receptor (human) antagonism | P14416 | HEK293 TREx D2 cells, calcium flux, dopamine EC80 | inhibition, % at 10 µM | actives 2% (n = 340,000) | AID 485344; in the data active = inhibition above about 30%; inactive = below that, where a call was filed; note: 0% is about no effect
#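 Calcium flux kinetic readout in an inducible HEK293 TREx D2 line plated overnight at 30 C. After 180 s compound exposure, an EC80 dopamine challenge follows with another 180 s kinetic read to detect antagonism.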
# D2 PAM-2 = potentiates the human D2 dopamine receptor allosterically. P14416. DiscoveRx D2 beta-arrestin cells, luminescence, 90 min; 100% = 57 uM dopamine signal. potentiation, % (no concentration beside the values). actives 0.23% (n = 360,000); in the data active = potentiation above about 50%; inconclusive = mostly about 30% to 49%
#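 D2 cells co-treated with compound plus 50 nM dopamine (EC20) for 90 min at 37 deg C to detect potentiation. Beta-arrestin recruitment was read as enzyme-fragment luminescence after 1 h at ambient temperature. Full response was set by 57 uM dopamine.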
# D2 ag-2 = D2 dopamine receptor (human) agonism | actives 0.53% (n = 340,000) | AID 485358 | P14416 | HEK293 T-REx D2 cells, calcium flux agonist mode | activation, % at 2 µM;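 active = activation over 3 SD above normal in the single-dose calcium agonist read, cut at about 30% in these data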; note: 0% is about no effect
#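 In this primary screen, compounds producing a positive calcium signal within 180 s of addition to tetracycline-induced, force-coupled HEK293 Trex D2 cells are flagged; cells are dye-loaded with a no-wash calcium kit beforehand.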
# Active calls of the source: *; ? = inconclusive; nt = no result given; ! = not confirmed by another sample.
SMILES,D2 ag-1,D2 PAM-1,D2 antag,D2 PAM-2,D2 ag-2
CNC(=S)NC1CC2CCCC(C1)N2Cc1ccco1 (centres undefined),-1,-11,-8,-21,-1
COc1ccccc1NC(=O)Nc1nc(C(N)C2CCCCC2)cs1 (centres undefined),2,nt,nt,-20,nt
COCCNC(=O)CSCc1c(F)cccc1Cl,0,2,2,-8,-2
COC(=O)c1cnn(-c2ccc(C)c(C)c2)c1-n1cccc1,-3,13,30*,-2,0
O=C(NCCCN1CCN(c2cccc(Cl)c2)CC1)c1ccc(N2CCCC2=O)cc1,3,-2,-14,-2,0
CCC(=O)N1c2ccccc2CC1C(=O)NCc1ccc(N(C)C)cc1 (centres undefined),nt,-4,nt,nt,nt
CC1(C(=O)NC(=S)NNC(=O)c2ccncc2)CCCCC1,-14,-3,34*,-28,10
COc1ccc(/C=C2\CC/C(=C\c3ccc(OC)c(OC)c3)C2=O)cc1OC,-3,12,-3,-8,1
O=C(C1CC1)N1CCc2cc(Br)cc(S(=O)(=O)NCCN3CCOCC3)c21,0,-16,40*,-9,0
COc1ccc(C(CNC(=O)COc2ccc(Cl)c(C)c2)N2CCCCC2)cc1 (centres undefined),0,-27,37*,-34,0
Cc1ccc(/C=N/NC(=O)c2ccc(N(C)S(=O)(=O)c3ccccc3)cc2)cc1,1,-5,48*,-7,0
Sc1nnc(-c2ccc(Cl)cc2)n1Cc1ccccc1,2,-1,39*,-16,0
Cc1c(Br)c([N+](=O)[O-])nn1C(C)C(=O)Nc1ccc2c(c1)OCO2 (centres undefined),-2,4,40*,-13,0
COc1cc2c(cc1OC)C(CNC(=O)C=Cc1cc(OC)c(OC)c(OC)c1)C2 (centres undefined),-2,nt,nt,-1,nt
O=C(NCc1ccccc1)c1cc(-c2cccs2)on1,0,nt,nt,-10,nt
O=C(c1cc(COc2c(F)cccc2F)on1)N1CCC(c2ccccc2F)C1 (centres undefined),-5,-11,-6,-3,1
Cc1nn(S(=O)(=O)c2ccc(C(C)C)cc2)c(C)c1S(=O)(=O)N1CCCCCC1,nt,-9,nt,nt,0
O=S(=O)(Nc1cccc(S(=O)(=O)N2CCOCC2)c1)c1ccc2c(c1)OCCO2,-4,5,0,2,2
COc1cc(F)ccc1-c1csc(C(C)(O)c2ccccc2)n1 (centres undefined),3,nt,nt,-2,nt
CCOC(=O)C1CCN(Cc2ccccn2)CC1,nt,-15,-6,nt,27
O=C(NC1CC2CCCC(C1)N2Cc1cccs1)c1ccc([N+](=O)[O-])cc1 (centres undefined),nt,-21,57*,nt,1
COc1ccc(Cl)cc1CC=NNC(=O)c1cccc(C)c1O,-4,nt,nt,-17,nt
NC(=O)c1c(NC(=O)c2ccccc2F)sc2c1CCC2,-1,nt,nt,-2,nt
Cc1cc(=O)oc2c3c(cc(OCC(=O)N[C@@H](Cc4ccccc4)C(=O)O)c12)OC(C)(C)CC3,6,-3,-3,27,1
O=[N+]([O-])c1cccc(OCCN2CCC(Cc3ccccc3)CC2)c1,0,-20,67*,-26,0
SMILES,D2 ag-1,D2 PAM-1,D2 antag,D2 PAM-2,D2 ag-2
Cc1cc(C)c(S(=O)(=O)NCC(c2ccc(N(C)C)cc2)N2CCc3ccccc32)c(C)c1 (centres undefined),nt,0,nt,nt,0
Cc1cc(C)cc(-c2nnc(SCC(=O)Nc3cc(C)on3)o2)c1,0,8,36*,-11,0
Cc1ccc(NC(=O)C2CCN(S(=O)(=O)c3ccc4c(c3)NC(=O)C(C)S4)CC2)cc1Cl (centres undefined),0,-14,73*,-1,2
CCCN(Cc1nnc(-c2cccs2)o1)C(=O)CN1C(=O)NC2(CCCCC2)C1=O,-2,2,31*,-1,1
CCN(CC(=O)Nc1ccc(NC(C)=O)cc1)C(=O)/C=C/c1ccco1,-1,1,-2,5,1
COc1ccccc1N1CCN(/N=C/c2cccc(OC)c2O)CC1,-9,-5,59*,-6,-3
COc1ccc(C(=O)NC(=S)Nc2ccccc2N2CCOCC2)cc1[N+](=O)[O-],-6,18,39*,-34,0
Cc1cc2nn(-c3ccc(F)cc3)nc2cc1NC(=O)c1cccc([N+](=O)[O-])c1C,nt,-6,nt,nt,1
Cn1cnnc1SCC(=O)Nc1nc(-c2ccccc2)cs1,-4,-6,56*,-7,0

# Screens: PubChem, National Center for Advancing Translational Sciences (NCATS)
